Structures are written as SMILES. About 79,000 compounds went through this panel and 15% of them were active in at least one assay; those are over-represented in the sample as a whole. Unmarked numbers belong to inactive results. Calls of active or inactive are those of the source. Cut-off read from the data, not from the text of the source: active = growth inhibition above about 70%; inactive = the rest.

This is an account of results in PubChem BioAssay (NCI).

A short description of experiment [1]: NCI Yeast Anticancer Drug Screen. Data for the rad50 strain (AID 155).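 Note: 0% = growth of vehicle-only cultures of the same strain.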 Particulars: S. cerevisiae rad50 strain growth inhibition, active compounds read high. In short, it runs like this:
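Cells are treated with compound, grown, and their growth is then scored against vehicle-only cultures of the same repair-deficient yeast strain.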

A short description of experiment [2]: NCI Yeast Anticancer Drug Screen. Data for the mec2-1 strain (AID 157). Particulars: S. cerevisiae mec2-1 strain, active compounds read high. In short, it runs like this: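 Strain: mec2-1 (DNA repair/cell cycle alteration). Compound exposure, then growth measured; inhibition expressed relative to vehicle.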
The nature of experiment [3]: NCI Yeast Anticancer Drug Screen. Data for the sgs1 mgt1 strain (AID 161).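 Note: 0% = growth of cultures given vehicle only.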 Particulars: S. cerevisiae sgs1 mgt1 strain, active compounds read high. In short, it runs like this: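 Test agents were incubated with a DNA-repair-mutant yeast strain. Growth was then read and compared against vehicle-treated controls.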
A short description of experiment [4]: NCI Yeast Anticancer Drug Screen. Data for the cln2 rad14 strain (AID 165).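 Note: 0% = growth equal to vehicle treated cultures.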 Particulars: S. cerevisiae cln2 rad14 strain, active compounds read high. In short, it runs like this:
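Compounds are applied to the cln2 rad14 yeast strain, and growth is then compared with that of vehicle-treated cultures to give inhibition.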

Experiment [5] can be described thus: NCI Yeast Anticancer Drug Screen. Data for the bub3 strain (AID 167). Conditions: S. cerevisiae bub3 mutant strain, active compounds read high. In short, it runs like this:
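Part of a panel of yeast mutants defective in DNA damage repair or cell cycle regulation. Each strain is grown with compound, and inhibition is calculated relative to solvent-treated cultures.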

Experiment [6] can be described thus: NCI Yeast Anticancer Drug Screen. Data for the mlh1 rad18 strain (AID 175). Particulars: S. cerevisiae mlh1 rad18 strain growth inhibition, active compounds read high. In short, it runs like this: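 Read-out is yeast growth inhibition, calculated against vehicle-only controls. The compound was applied to a strain engineered with DNA damage repair alterations.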
[7] abbreviates: at 5.0 µM (retest, dose inferred, filed as 0.5).
[8] abbreviates: at 50.0 µM (retest, dose inferred, filed as 5.0).

As to `CCc1n[nH]c(CC)c1CCCCCCOc1ccc(OC)cc1Cl`, the growth inhibition is -8% in experiment [1] (setting [7]); 60% in experiment [1] (setting [8]); 83.8% (active) in experiment [1] (at 50.0 µM); -15% in experiment [2] (setting [7]); 77% (active) in experiment [2] (setting [8]); 92.4% (active) in experiment [2] (at 50.0 µM). The growth inhibition in experiment [3] (setting [7]) was -3%; in experiment [3] (setting [8]), 73% (active); in experiment [3] (at 50.0 µM), 92.2% (active); in experiment [4] (setting [7]) it was -28%; in experiment [4] (setting [8]), 76% (active); in experiment [4] (at 50.0 µM), 89.7% (active). Also, the growth inhibition in experiment [5] (setting [7]) is -8%; in experiment [5] (setting [8]), 83% (active); in experiment [5] (at 50.0 µM), 89.2% (active); in experiment [6] (setting [7]), -11%; in experiment [6] (setting [8]) it was 73% (active); in experiment [6] (at 50.0 µM) it was 93.7% (active).
As for `NC(=S)N/N=C/c1ccc([N+](=O)[O-])o1`, the growth inhibition in experiment [1] (setting [7]) is 11%; in experiment [1] (setting [8]), 27%; in experiment [1] (at 50.0 µM), 66%; in experiment [2] (setting [7]), 3%; in experiment [2] (setting [8]), 14%; in experiment [2] (at 50.0 µM), 43.7%. Besides, the growth inhibition in experiment [3] (setting [7]) was 4%; in experiment [3] (setting [8]), 24%; in experiment [3] (at 50.0 µM) it was 65.2%; in experiment [4] (setting [7]), -3%; in experiment [4] (setting [8]), 2%; in experiment [4] (at 50.0 µM), 13.7%. The growth inhibition in experiment [5] (setting [7]) was 10%; in experiment [5] (setting [8]), 45%; in experiment [5] (at 50.0 µM), 24.2%; in experiment [6] (setting [7]), 13%; in experiment [6] (setting [8]) it was 43%; in experiment [6] (at 50.0 µM) it was 75.3% (active).
With `Cc1cc(C2CCCCC2)n(O)c(=O)c1`, the growth inhibition in experiment [1] (setting [7]) was 98% (active); in experiment [1] (setting [8]), 99% (active); in experiment [1] (at 50.0 µM), 98.8% (active); in experiment [2] (setting [7]), 98% (active); in experiment [2] (setting [8]), 99% (active); in experiment [2] (at 50.0 µM) it was 99.2% (active). The growth inhibition in experiment [3] (setting [7]) was 98% (active); in experiment [3] (setting [8]), 99% (active); in experiment [3] (at 50.0 µM), 99.5% (active); in experiment [4] (setting [7]), 96% (active); in experiment [4] (setting [8]) it was 98% (active); in experiment [4] (at 50.0 µM), 99.3% (active). Further, the growth inhibition is 96% (active) in experiment [5] (setting [7]); 99% (active) in experiment [5] (setting [8]); 98.7% (active) in experiment [5] (at 50.0 µM); 98% (active) in experiment [6] (setting [7]); 99% (active) in experiment [6] (setting [8]); 99.3% (active) in experiment [6] (at 50.0 µM).
As to `CCCCCCCCCCCCCC[N+]1(CC)CCCCC1`, the growth inhibition was 77% (active) in experiment [1] (setting [7]); 99% (active) in experiment [1] (setting [8]); 90.2% (active) in experiment [1] (at 50.0 µM); 99% (active) in experiment [2] (setting [7]); 99% (active) in experiment [2] (setting [8]); 91.3% (active) in experiment [2] (at 50.0 µM). Besides, the growth inhibition in experiment [3] (setting [7]) was 99% (active); in experiment [3] (setting [8]), 100% (active); in experiment [3] (at 50.0 µM), 92.2% (active); in experiment [4] (setting [7]), 84% (active); in experiment [4] (setting [8]) it was 99% (active); in experiment [4] (at 50.0 µM) it was 89.8% (active). For the same compound, the growth inhibition was 99% (active) in experiment [5] (setting [7]); 99% (active) in experiment [5] (setting [8]); 90.8% (active) in experiment [5] (at 50.0 µM); 67% in experiment [6] (setting [7]); 99% (active) in experiment [6] (setting [8]); 89.5% (active) in experiment [6] (at 50.0 µM).
Take `COc1ccc2c(c1)CCCN2CCCCCCCN1CCCCC1`: the growth inhibition in experiment [1] (setting [7]) is 13%; in experiment [1] (setting [8]), 49%; in experiment [1] (at 50.0 µM), 72.5% (active); in experiment [2] (setting [7]), 16%; in experiment [2] (setting [8]), 34%; in experiment [2] (at 50.0 µM) it was 45.5%. In addition, the growth inhibition in experiment [3] (setting [7]) is 26%; in experiment [3] (setting [8]), 73% (active); in experiment [3] (at 50.0 µM), 77.1% (active); in experiment [4] (setting [7]), 22%; in experiment [4] (setting [8]) it was 58%; in experiment [4] (at 50.0 µM), 90.2% (active). Moreover, the growth inhibition was 34% in experiment [5] (setting [7]); 64% in experiment [5] (setting [8]); 83.5% (active) in experiment [5] (at 50.0 µM); 32% in experiment [6] (setting [7]); 73% (active) in experiment [6] (setting [8]); 63.1% in experiment [6] (at 50.0 µM).
With `COc1ccc(C2=C/C(=C3\C(=O)Oc4ccccc4C3=O)SS2)cc1`, the growth inhibition in experiment [1] (setting [7]) was 0%; in experiment [1] (setting [8]), 32%; in experiment [1] (at 50.0 µM), -5.95%; in experiment [2] (setting [7]), -2%; in experiment [2] (setting [8]) it was 7%; in experiment [2] (at 50.0 µM), -1.6%. Also, the growth inhibition in experiment [3] (setting [7]) is 2%; in experiment [3] (setting [8]), 50%; in experiment [3] (at 50.0 µM) it was -3.75%; in experiment [4] (setting [7]) it was 1%; in experiment [4] (setting [8]) it was 36%; in experiment [4] (at 50.0 µM), 38.5%. Besides, the growth inhibition is 3% in experiment [5] (setting [7]); 24% in experiment [5] (setting [8]); -3.75% in experiment [5] (at 50.0 µM); -2% in experiment [6] (setting [7]); 32% in experiment [6] (setting [8]); 1.2% in experiment [6] (at 50.0 µM).
With `Oc1c(Cl)cc(Cl)cc1/C=C1\C=Nc2ccccc21`, the growth inhibition in experiment [1] (setting [7]) is 1%; in experiment [1] (setting [8]), -5%; in experiment [1] (at 50.0 µM), 2.75%; in experiment [2] (setting [7]), -11%; in experiment [2] (setting [8]) it was 5%; in experiment [2] (at 50.0 µM) it was 14.9%. Also, the growth inhibition in experiment [3] (setting [7]) was -7%; in experiment [3] (setting [8]), 5%; in experiment [3] (at 50.0 µM), -14.2%; in experiment [4] (setting [7]), 13%; in experiment [4] (setting [8]) it was 20%; in experiment [4] (at 50.0 µM), 13.6%. Moreover, the growth inhibition in experiment [5] (setting [7]) was 3%; in experiment [5] (setting [8]) it was 23%; in experiment [5] (at 50.0 µM) it was 5.2%; in experiment [6] (setting [7]) it was -3%; in experiment [6] (setting [8]), -3%; in experiment [6] (at 50.0 µM), 4.95%.
With `COC1=C(Br)C(=O)N/C1=C(\OC)c1ccccc1`, the growth inhibition in experiment [1] (setting [7]) is 4%; in experiment [1] (setting [8]), 9%; in experiment [1] (at 50.0 µM) it was 11.3%; in experiment [2] (setting [7]) it was 4%; in experiment [2] (setting [8]), 1%; in experiment [2] (at 50.0 µM), -8.9%. Also, the growth inhibition was 6% in experiment [3] (setting [7]); 15% in experiment [3] (setting [8]); 29.9% in experiment [3] (at 50.0 µM); 6% in experiment [4] (setting [7]); 0% in experiment [4] (setting [8]); 37.9% in experiment [4] (at 50.0 µM). The growth inhibition in experiment [5] (setting [7]) was 21%; in experiment [5] (setting [8]) it was 0%; in experiment [5] (at 50.0 µM), -1.65%; in experiment [6] (setting [7]), 2%; in experiment [6] (setting [8]), 4%; in experiment [6] (at 50.0 µM) it was 6.15%.
Consider `COC1OC(CBr)C(OC(C)=O)C(OC(C)=O)C1OC(C)=O` (stereo not given), for which the growth inhibition in experiment [1] (setting [7]) is 7%; in experiment [1] (setting [8]), -3%; in experiment [1] (at 50.0 µM) it was 5.9%; in experiment [2] (setting [7]) it was 5%; in experiment [2] (setting [8]), 3%; in experiment [2] (at 50.0 µM), 13.2%. Further, the growth inhibition in experiment [3] (setting [7]) is 8%; in experiment [3] (setting [8]), 3%; in experiment [3] (at 50.0 µM), -3.6%; in experiment [4] (setting [7]) it was 5%; in experiment [4] (setting [8]), 30%; in experiment [4] (at 50.0 µM), 8.7%. The growth inhibition in experiment [5] (setting [7]) is 6%; in experiment [5] (setting [8]), 3%; in experiment [5] (at 50.0 µM), 82.3% (active); in experiment [6] (setting [7]), -2%; in experiment [6] (setting [8]) it was 2%; in experiment [6] (at 50.0 µM), 18.9%.
In the case of `Cc1c(N)ccc(O)c1C`, the growth inhibition in experiment [1] (setting [7]) is 1%; in experiment [1] (setting [8]), 46%; in experiment [1] (at 50.0 µM), 87.7% (active); in experiment [2] (setting [7]), -1%; in experiment [2] (setting [8]) it was 30%; in experiment [2] (at 50.0 µM) it was 90.9% (active). Besides, the growth inhibition in experiment [3] (setting [7]) was -2%; in experiment [3] (setting [8]), 37%; in experiment [3] (at 50.0 µM) it was 43.2%; in experiment [4] (setting [7]), -3%; in experiment [4] (setting [8]) it was 17%; in experiment [4] (at 50.0 µM) it was 86.3% (active). Also, the growth inhibition was 1% in experiment [5] (setting [7]); 41% in experiment [5] (setting [8]); 96.8% (active) in experiment [5] (at 50.0 µM); 1% in experiment [6] (setting [7]); 35% in experiment [6] (setting [8]); 96.6% (active) in experiment [6] (at 50.0 µM).
